Assay outcomes as filed in PubChem.
Pf Dd2 growth: inhibitors of Plasmodium falciparum Dd2 growth; activity change, % at 10 µM; actives 2.3% (n = 94,000); P. falciparum Dd2 growth, SYBR Green, 72 h; hits give low values; in the data active = activity change below about -80%; inconclusive = no clear call, values can overlap the other calls
C diff HTS: C. difficile growth inhibition; growth activity, negative = inhibition, % at 16 µg/mL (by protocol); Clostridium difficile clinical isolate growth, OD600, 24 h; hits give low values; actives 0.25% (n = 86,000);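 active = mean growth activity at or below -80% and every replicate also at or below -80%; inconclusive = mean at or below -80% but some replicate above -80%; inactive = mean growth activity above -80%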;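 note: 0% = DMSO wells and -100% = levofloxacin 16 µg/mL wells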
T cruzi growth-1: T. cruzi proliferation inhibition | actives 5.9% (n = 77,000) | T. cruzi beta-gal in NIH3T3, GalScreen luminescence, 90 h | inhibition, % at 8.34 µM;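 active = mean inhibition above about 93%, with at least 55% of replicates each passing it, limit read from the data, passing the limit was not always enough; inconclusive = only one of those two conditions holds; inactive = neither condition holds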
T cruzi growth-2: inhibitors of T. cruzi proliferation. shares compounds with T cruzi growth-1. actives 72% (n = 5,600). T. cruzi beta-gal in NIH3T3, GalScreen luminescence, 90 h. inhibition, % at 8.35 µM;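 active = mean replicate inhibition above about 95% and at least 55% of replicates individually reaching it, limit read from the data; inconclusive = only one of the two criteria is met; inactive = neither criterion is met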
T cruzi growth-3: Trypanosoma cruzi proliferation inhibition. shares compounds with T cruzi growth-1. T. cruzi beta-gal in NIH3T3, GalScreen luminescence, 90 h. inhibition, % at 2.09 µM. actives 21% (n = 5,600). AID 651740;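 active = mean inhibition above about 95%, with at least 55% of replicates also reaching it, limit read from the data; inconclusive = meets just one of the two conditions; inactive = meets neither condition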;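 note: plate controls were neutral control median for no effect and positive control median for full effect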
NIH3T3 tox: cytotoxicity in mouse NIH/3T3 fibroblasts; shares compounds with T cruzi growth-1; NIH/3T3 viability, CellTiter-Glo ATP luminescence, 90 h; cytotoxicity (signal decrease), % at 8.35 µM; actives 14% (n = 5,600); AID 651742;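 active = mean signal decrease across replicates above about 35% based on untreated-well scatter, with enough replicates individually passing, limit read from the data; inconclusive = no rule stated though some were filed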;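 note: 0% = median of neutral control wells and 100% = median of positive control wells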
3T3 cytotox 2: kills mouse NIH/3T3 fibroblasts; AID 651744; shares compounds with T cruzi growth-1; inhibition, % at 24.9 µM; actives 56% (n = 5,600); NIH/3T3 viability, CellTiter-Glo ATP luminescence, 90 h;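 active = mean loss of cell viability signal at or above a set limit, and enough replicates individually reaching it; inconclusive = meets only the mean limit or only the replicate share; inactive = meets neither condition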;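 note: 0% = median of neutral control wells and 100% = median of positive control wells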
The depositor's hits bear a star; ? = inconclusive; . = no result shown. This is a sample that favours compounds with a hit; in the whole collection about 6.7% have one here.

SMILES | Pf Dd2 growth | C diff HTS | T cruzi growth-1 | T cruzi growth-2 | T cruzi growth-3 | NIH3T3 tox | 3T3 cytotox 2
COCC(=O)Nc1ccc2c(c1)C(=O)N(C)[C@H]1CC[C@H](CC(=O)Nc3ccccc3OC)O[C@@H]1CO2 | -17 | 3 | 112* | ? | -4 | 10 | 11
C[C@@H]1CN([C@H](C)CO)C(=O)c2cc(NC(=O)Nc3ccc(C(F)(F)F)cc3)ccc2O[C@@H]1CN(C)Cc1ccc(Cl)c(Cl)c1 | 0 | 15 | 90 | . | . | . | .
C[C@H]1CN([C@@H](C)CO)C(=O)c2cc(-c3ccccc3)cnc2O[C@H]1CN(C)C(=O)c1cccc(F)c1 | -23 | -4 | -5 | . | . | . | .
O=S(=O)(c1ccc(F)cc1)N1C[C@@H]2[C@H](c3ccccc31)[C@H](CO)N2Cc1ccc2c(c1)OCO2 | -23 | 1 | 101* | 107* | 83 | 29 | -3
CN(C)C(=O)c1ccc(-c2ccc3c(c2)[C@@H]2[C@@H](CCN2C(=O)C2CCOCC2)[C@@H](CO)N3C)cc1 | 1 | -5 | 102* | 107* | 55 | -7 | 11
O=C(C[C@@H]1CC[C@H]2[C@@H](COC[C@@H](O)CN2Cc2ccccc2F)O1)N[C@H]1CCN(Cc2ccccc2)C1 | -29 | . | 32 | . | . | . | .
COc1ccc(NC(=O)Nc2cccc3c2O[C@H](CN(C)C(=O)Nc2cccc4ccccc24)[C@@H](C)CN([C@H](C)CO)C3=O)cc1 | -32 | -5 | 10 | . | . | . | .
C[C@@H]1CCCCO[C@@H](CN(C)C(=O)Nc2ccccc2)[C@H](C)CN([C@@H](C)CO)C(=O)c2cc(NS(=O)(=O)c3cccs3)ccc2O1 | . | -3 | 38 | . | . | . | .
COc1ccc(C#Cc2ccc([C@H]3[C@@H](CO)N4CCCCN(C(=O)Nc5ccc(F)cc5)C[C@H]34)cc2)cc1 | -66 | 17 | 88 | . | . | . | .
C[C@@H]1CN([C@@H](C)CO)C(=O)c2cc(NC(=O)Cc3ccccc3)ccc2O[C@@H](C)CCCCO[C@H]1CN(C)S(=O)(=O)c1ccccc1 | -63 | . | 32 | . | . | . | .
O=C(C[C@@H]1CC[C@@H](NC(=O)C2CCC2)[C@H](CO)O1)Nc1nccs1 | 12 | -1 | -14 | . | . | . | .
CS(=O)(=O)N1[C@H](C#N)[C@@H](c2ccccc2-c2ccc(F)cc2)[C@@H]1CO | -24 | -2 | . | . | . | . | .
O=C(Nc1cccc(F)c1)N1CCCCN2[C@H](CO)[C@@H](c3ccc(-c4ccccc4F)cc3)[C@H]2C1 | -45 | 33 | 108* | 89 | 107* | 75* | 105*
C[C@H](CO)N1C[C@H](C)[C@H](CN(C)Cc2ccc3c(c2)OCO3)Oc2ccc(NC(=O)Nc3ccc(C(F)(F)F)cc3)cc2CC1=O | -8 | 25 | 97* | 109* | 104* | 19 | 84*
CC(C)NC(=O)N1[C@@H](CO)[C@@H](c2ccccc2)C12CN(Cc1ccccc1)C2 | -51 | -7 | . | . | . | . | .
Cc1ccc(S(=O)(=O)Nc2ccc3c(c2)CC(=O)N([C@@H](C)CO)C[C@@H](C)[C@H](CN(C)Cc2ccc4c(c2)OCO4)O3)cc1 | -13 | -19 | 99* | 103* | ? | 9 | ?
C[C@H]1CN([C@@H](C)CO)C(=O)Cc2cc(NC(=O)Cc3ccccc3)ccc2O[C@H]1CN(C)Cc1ccc(Cl)c(Cl)c1 | -12 | 86 | ? | 100* | 59 | 21 | 105*
CS(=O)(=O)N1[C@H](C#N)[C@@H](c2ccc(C#CC3CCCCC3)cc2)[C@@H]1CO | -30 | -1 | 89 | . | . | . | .
O=C(Nc1ccc(C(F)(F)F)cc1)N[C@H]1CC[C@@H](CCNC(=O)c2ccccc2F)O[C@H]1CO | -22 | 2 | 139* | 45 | 31 | -14 | -4
COc1cccc(NC(=O)N(C)C[C@@H]2Oc3cc(C#Cc4ccccc4)ccc3S(=O)(=O)N([C@H](C)CO)C[C@@H]2C)c1 | -90* | -13 | 86* | 104* | ? | 32 | 22
CCS(=O)(=O)N1CC(=O)N2[C@H](CO)[C@@H](c3ccc(C#CCC(C)C)cc3)[C@H]2C1 | -15 | -5 | . | . | . | . | .
C[C@@H]1CN([C@H](C)CO)C(=O)c2cc(NC(=O)Nc3cccc4ccccc34)ccc2O[C@H]1CN(C)Cc1ccc2c(c1)OCO2 | -13 | -2 | 95 | . | . | . | .
